Inconclusive results are not listed. The source made the active and inactive calls. Unless noted, the call rests on the fitted dose curve; in most records, active means well fitted curve in the direction sought with a large enough effect in the repeat runs; inconclusive means weak or mixed curves; inactive means no such curve, though single readings can be large; an effect the other way counts as inactive or inconclusive.
Legend:
[1] = qHTS assay to identify small molecule agonists or antagonists of the thyroid stimulating hormone receptor (TSHR) signaling pathway - wild type cell line counter screen (AID 1259384; calls by dose curve)
In short: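 Wild-type HEK293 cells were plated 18 h at 37 C/5% CO2, pin-dosed with compound plus Ro20-1724 medium, held 30 min at room temperature, then given cAMP-d2 and anti-cAMP-cryptate; fluorescence was read after 1 h. Fifteen concentrations, triplicate.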

[2] = biological target: Thyrotropin receptor (Homo sapiens) (UniProt P16473); experiment: qHTS assay to identify small molecule antagonists of the thyroid stimulating hormone receptor (TSHR) signaling pathway (AID 1259385; calls by dose curve; further: nearly all actives have a fitted effect of over 20% in size)
Chain of Thyrotropin receptor (Homo sapiens) (P16473 whole entry, looked up): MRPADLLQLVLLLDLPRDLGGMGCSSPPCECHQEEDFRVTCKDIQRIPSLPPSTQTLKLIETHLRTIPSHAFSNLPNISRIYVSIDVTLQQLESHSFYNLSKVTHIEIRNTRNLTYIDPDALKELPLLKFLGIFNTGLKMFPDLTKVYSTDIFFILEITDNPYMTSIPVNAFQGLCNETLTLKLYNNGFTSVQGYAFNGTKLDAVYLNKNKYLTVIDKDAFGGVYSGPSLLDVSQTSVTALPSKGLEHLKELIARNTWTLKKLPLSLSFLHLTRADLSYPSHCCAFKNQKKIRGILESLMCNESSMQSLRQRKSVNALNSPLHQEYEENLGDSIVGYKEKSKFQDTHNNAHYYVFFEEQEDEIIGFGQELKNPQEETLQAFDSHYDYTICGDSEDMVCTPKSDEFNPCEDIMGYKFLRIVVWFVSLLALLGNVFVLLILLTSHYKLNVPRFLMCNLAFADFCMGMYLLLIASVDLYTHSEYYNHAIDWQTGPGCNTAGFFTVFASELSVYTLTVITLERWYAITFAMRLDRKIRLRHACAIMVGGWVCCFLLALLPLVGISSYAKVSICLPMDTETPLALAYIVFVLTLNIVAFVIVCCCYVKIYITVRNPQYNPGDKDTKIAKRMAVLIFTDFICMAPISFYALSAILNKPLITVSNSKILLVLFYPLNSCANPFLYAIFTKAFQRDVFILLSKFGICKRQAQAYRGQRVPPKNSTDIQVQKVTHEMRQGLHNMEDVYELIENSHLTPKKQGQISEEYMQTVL
In short: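 TSHR-HEK293 cells were plated and held 18 h at 37C/5% CO2, then given compound plus Ro20-1724 and stimulated with TSH at 1.5 ng/mL final. After 30 min at room temperature, cAMP was detected with cAMP-d2/anti-cAMP-cryptate (1 h) by fluorescence.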

[3] = qHTS assay to identify small molecule agonists of the estrogen receptor alpha (ER-alpha) signaling pathway in the presence of an antagonist - cell viability counter screen (AID 1259386);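 further: series mostly up to about 92 µM; cells exposed to compounds for 22 h at 37 °C before the viability read; nearly all actives have a fitted effect of over 30% in size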
In short: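 Cell viability in VM7Luc4E2 cells (endogenous full-length ER-alpha) measured by CellTiter-Fluor fluorescence in the same wells as the luciferase screen. Cells pre-cultured 5 days in charcoal-stripped serum, then treated 22 h with compounds at 15 concentrations plus 10.0nM ICI-182,780.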

[4] = biological target: Progesterone receptor (Homo sapiens) (UniProt P06401); experiment: qHTS assay to identify small molecule agonists of the progesterone receptor (PR) signaling pathway (AID 1346784; calls by dose curve; further: nearly all actives have a fitted effect of over 30% in size)
Chain of Progesterone receptor (Homo sapiens) (P06401 whole entry, looked up): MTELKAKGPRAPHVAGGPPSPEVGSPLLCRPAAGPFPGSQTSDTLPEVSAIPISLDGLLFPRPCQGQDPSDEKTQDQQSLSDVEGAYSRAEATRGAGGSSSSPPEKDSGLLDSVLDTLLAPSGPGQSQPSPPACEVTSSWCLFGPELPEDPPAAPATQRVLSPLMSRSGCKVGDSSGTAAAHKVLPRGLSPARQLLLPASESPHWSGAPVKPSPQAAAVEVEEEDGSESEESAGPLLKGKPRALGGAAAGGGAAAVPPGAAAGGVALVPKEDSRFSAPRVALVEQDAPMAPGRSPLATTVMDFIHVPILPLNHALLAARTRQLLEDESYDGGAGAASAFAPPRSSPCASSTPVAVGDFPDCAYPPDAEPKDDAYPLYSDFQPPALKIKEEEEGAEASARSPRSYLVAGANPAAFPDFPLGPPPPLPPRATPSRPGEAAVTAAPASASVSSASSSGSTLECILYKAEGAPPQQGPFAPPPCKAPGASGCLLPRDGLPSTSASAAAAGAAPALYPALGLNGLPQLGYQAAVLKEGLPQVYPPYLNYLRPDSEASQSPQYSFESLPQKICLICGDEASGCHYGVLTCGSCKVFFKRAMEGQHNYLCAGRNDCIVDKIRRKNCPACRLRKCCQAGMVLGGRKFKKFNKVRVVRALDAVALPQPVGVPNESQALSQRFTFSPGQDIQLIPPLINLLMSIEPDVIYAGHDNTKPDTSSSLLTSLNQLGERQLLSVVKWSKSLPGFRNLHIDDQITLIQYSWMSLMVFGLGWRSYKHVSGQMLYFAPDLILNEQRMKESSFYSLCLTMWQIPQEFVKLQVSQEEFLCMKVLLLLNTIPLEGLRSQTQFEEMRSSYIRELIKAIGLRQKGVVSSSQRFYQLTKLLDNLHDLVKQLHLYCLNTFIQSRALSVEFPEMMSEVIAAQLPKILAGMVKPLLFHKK
In short: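 Agonist mode, quantitative HTS format in a HEK 293T line expressing a UAS-controlled beta-lactamase reporter; 16 hr compound exposure at 37C in 2% charcoal-stripped FBS, then LiveBLAzer B/G FRET fluorescence.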

[5] = biological target: Progesterone receptor (Homo sapiens) (UniProt P06401); experiment: qHTS assay to identify small molecule antagonists of the progesterone receptor (PR) signaling pathway (AID 1346795; active means well fitted inhibition curve with a large enough effect in the signal ratio in the repeat runs, not every such curve was filed as active; the % refers to the signal ratio)
In short: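 HEK293T PR-UAS-bla reporter cells in charcoal-stripped serum (2%) received compound after a 6 hr settling period, followed by R5020 agonist at 1 nM final; 16 hr incubation preceded the FRET substrate step and fluorescence measurement.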

[6] = qHTS assay to identify small molecule antagonists of the progesterone receptor (PR) signaling pathway - cell viability counter screen (AID 1346798); further: series mostly up to about 92 µM; nearly all actives have a fitted effect of over 50% in size
In short: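 Same-well multiplex: after 16 hr at 37C with compound and R5020 stimulation, HEK293T cells carrying a UAS-bla reporter received LiveBLAzer substrate (2 hr RT), then CellTiter-Glo (30 min RT) for luminescent viability.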

[7] = qHTS assay to identify small molecule agonists of the progesterone receptor (PR) signaling pathway - cell viability counter screen (AID 1346799; calls by dose curve; further: nearly all actives have a fitted effect of over 45% in size)
In short: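 Counter screen for cytotoxicity: compound-treated PR-UAS-bla HEK293T cells (16 hr, 37C, 5% CO2) were assayed with CellTiter-Glo, luminescence measured after 30 min at room temperature.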

[8] = qHTS assay to identify small molecule agonists of the TGF-beta/Smad signaling pathway - cell viability counter screen (AID 1346829); further: top concentration of the series differs between compounds; nearly all actives have a fitted effect of over 45% in size
In short: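 After overnight seating at 37 C and 5% CO2, reporter cells got compounds for 5 hr and FRET substrate for 2 hr; cell viability then came from CellTiter-Glo luminescence.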

[9] = qHTS assay to identify small molecule antagonists of the TGF-beta/Smad signaling pathway - cell viability counter screen (AID 1346824); further: nearly all actives have a fitted effect of over 50% in size
In short: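 SBE-bla HEK 293T cells were plated overnight at 37 C, then given compounds in DMSO plus TGF-beta1 (added as 0.25 ng/mL solution) for 5 hr. After the bla read, CellTiter-Glo was added to the same wells and luminescence read after 30 min at room temperature.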
On the % scale 0 is the no-effect control and ±100 the full control effect.

CCCCc1ccc(Cl)cc1
inactive: outcome [1] | outcome [2] | outcome [3] | Potency [4] | Potency [5] | outcome [6] | Potency [7] | outcome [8]

C[C@@H]1NC(=O)[C@@H](N)CNC(=O)[C@H](C2CCNC(N)=N2)NC(=O)/C(=C/NC(N)=O)NC(=O)[C@H](CNC(=O)C[C@@H](N)CCCN)NC1=O (some centres undefined)
inactive: cAMP activity change [1] -0.133% [at 0.349 µM] | activity change, negative = inhibition [2] 2.75% [at 0.349 µM] | activation [4] -1.98% [at 0.349 µM] | activity change, negative = inhibition [5] 9.13% [at 0.348 µM] | activity change, negative = cytotoxicity [6] 0.0667% [at 0.348 µM] | viability change, negative = cytotoxic [9] 13.5% [at 0.29 µM] | activity change, negative = cytotoxicity [8] -5.87% [at 0.29 µM]

CC(C)(C)NCC(O)COc1cccc2c1CCC(=O)N2 (centres undefined)
inactive: outcome [1] | outcome [2] | outcome [3] | outcome [6] | outcome [9] | outcome [8]

O=C(c1ccccc1)c1cccc(O)c1
inactive: outcome [1] | outcome [2] | outcome [3] | Potency [7] | outcome [9] | outcome [8]

CC(C)(C)C(=O)NCCCC(=O)O
inactive: outcome [1] | outcome [2] | outcome [3] | outcome [6] | Potency [7] | outcome [9] | outcome [8]

COc1cc(C(=O)NC2CCCNC2)cc(OC)c1OC (centres undefined)
inactive: outcome [1] | outcome [2] | outcome [3] | Potency [4] | Potency [5] | outcome [9] | outcome [8]

Clc1cc(Cl)c(Cl)c(Cl)c1Cl
inactive: outcome [1] | outcome [2] | outcome [3] | Potency [5] | outcome [6] | Potency [7] | outcome [9] | outcome [8]

— PubChem BioAssay (Tox21)
